Source: PubChem
In the library only some 1.5% were active in any assay of this set; here they are far more common.
MbtI inh – MbtI salicylate synthase inhibitors, primary screen, biochemical, fluorescence intensity | inhibition, % (test concentration not listed) | actives 0.89% (n = 100,000) | purified MbtI enzyme, fluorescence intensity read-out | P9WFX0; in the data active = inhibition mostly above about 56%, no sharp cut-off; inactive = mostly below about 77%
Target sequence (P9WFX0 whole entry, looked up): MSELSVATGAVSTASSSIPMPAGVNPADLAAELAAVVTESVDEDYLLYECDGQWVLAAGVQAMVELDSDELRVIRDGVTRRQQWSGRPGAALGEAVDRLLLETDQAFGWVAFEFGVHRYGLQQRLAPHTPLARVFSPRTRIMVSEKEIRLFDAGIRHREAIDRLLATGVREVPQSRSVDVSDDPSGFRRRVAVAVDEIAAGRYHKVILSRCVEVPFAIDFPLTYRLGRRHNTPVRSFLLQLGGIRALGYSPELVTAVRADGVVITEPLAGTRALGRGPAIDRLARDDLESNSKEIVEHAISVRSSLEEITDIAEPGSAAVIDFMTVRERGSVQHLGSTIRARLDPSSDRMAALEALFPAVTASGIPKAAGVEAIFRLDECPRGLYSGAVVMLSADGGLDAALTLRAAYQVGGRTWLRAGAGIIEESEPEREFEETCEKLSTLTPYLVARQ
PV pol inh – poliovirus RdRp elongation inhibitors, primary screen, biochemical, fluorescence polarization, total intensity; Genome polyprotein (Poliovirus type 1 (strain Mahoney)), P03300; poliovirus polymerase elongation; stronger effect = lower value; % elongation, % (compound at 16.7 µg/mL); actives 0.66% (n = 150,000); AID 588519, 2011; in the data active = % elongation below about 90%
AID504770 – growth inhibition of E. coli YBA685, primary screen, V. cholerae RctB inhibitors | E. coli YBA685 rctB-dependent plasmid, OD600 growth, 3 h; stronger effect = lower value | z-score (test concentration not listed) | actives 0.27% (n = 130,000) | AID 504770, 2011; in the data active = z-score below about -2, passing the limit was not always enough
Mtb MenB inh – M. tuberculosis MenB inhibitors, primary screen, biochemical, absorbance | actives 0.43% (n = 100,000) | inhibition, % (test concentration not listed) | MenB enzyme assay, absorbance read-out; in the data active = inhibition above about 21%, passing the limit was not always enough
Starred values were filed as active, the others as inactive; . = no result given.

SMILES	MbtI inh	PV pol inh	AID504770	Mtb MenB inh
CSCCSc1nnnn1-c1ccc(O)cc1	0	101	-1.2	4
CCS(=O)(=O)C1=NSC2=NC(=O)/C(=C\c3ccco3)C(=N)N21	35	72*	-0.45	-41
C1CNCC(CN2CCCC2)C1 (stereo not given)	-2	103	0.65	46*
COc1ccc(C2=C(C)C(=O)N(Cc3ccc(C(=O)Nc4cccc(F)c4)cc3)S2(=O)=O)cc1	.	108	.	.
COc1cc(/C=C2\SC(=O)NC2=S)ccc1O	79*	86	0.05	-97
Cc1csc2ncnc(N3CCN(C(=S)NCC4CC4)CC3)c12	36	88*	-0.65	-5
CC(=O)Nc1ccc(C(=O)OCC(=O)N2CCCCC2C)cc1 (stereo not given)	-8	107	-0.15	-2
NS(=O)(=O)c1ccc(CCn2c(=S)[nH]c3ccccc3c2=O)cc1	7	100	-0.35	3
COC(=O)c1ccc2nc(NC(=O)CN3C(=O)CCC3=O)sc2c1	.	75*	-0.25	-5
CC(C)(C)CC(C)(C)NC(=O)Nc1cccc(Cl)c1	-7	100	0.65	-43
O=c1c2c([nH]c3ccccc13)CCCCC2	20	100	-0.55	35*
Cc1ccccc1Nc1cc2ccccc2c(=O)[nH]1	7	.	-4*	.
Nc1nc(=Nc2ccccc2)ss1	.	95	-4.2*	-94
C=CCNC(=S)NN=C1CCCCCC1	-12	103	-0.1	-31
O=C(NCCCN1CCCCC1)c1ccc2c(c1)sc1nc(-c3ccccc3)cn12	-7	95	-0.6	3
N#CC1=C(SCC(=O)N(c2ccccc2)c2ccccc2)NC(=O)CC1c1ccco1 (stereo not given)	.	.	1.3	.
COc1ccc(S(=O)(=O)c2cn(Cc3ccccc3)c3ccc(OC)cc3c2=O)cc1	.	102	.	.
CC(C)(C)c1nn2cnnc2n(NC(=O)Nc2cccc(Cl)c2)c1=O	-4	105	-3.5*	-9
CNC(=O)c1ccccc1-c1nc(-c2ccccc2OC)no1	-5	101	-0.3	-20
Cc1ccccc1NC(=O)/C=C\C(N)=O	99*	104	0.65	-8
CCC(C)n1c(=O)[nH]c2c1c(=O)n(C)c(=O)n2C (stereo not given)	-4	.	-0.95	.
CCOC(=O)c1c(NC(=O)c2cc(-c3ccc(Cl)cc3)on2)sc(C)c1C	.	106	.	.
O=C(Oc1ccc(O)cc1)C12CC3CC(CC(C3)C1)C2	97*	97	0.65	-52
CCOC(=O)c1c(NC(=O)COc2ccc(C(C)(C)C)cc2)sc2c1CCCC2	.	104	.	.
CCN(CC)/N=N/c1[nH]nc2nc(C)cc(C)c12	.	109	-7.5*	-19
SMILES	MbtI inh	PV pol inh	AID504770	Mtb MenB inh
C/C=C(/C(=O)O)c1ccccc1	.	.	-0.05	.
COc1ccc2c(c1)C(C(C#N)C#N)C(C#N)=C(N)O2 (stereo not given)	.	.	-2.4*	.
COc1ccc(/C=N/n2cn[nH]c2=S)cc1	71*	105	1.4	-40
Cc1ccc(OC(=O)c2cc(-c3ccc4c(c3)OCCO4)on2)cc1C	.	103	.	.
O=C(O)CCN1C(=O)Cc2ccccc2C1=O	6	22*	-0.85	-25
CCN(CC)Cc1cc(Nc2ccnc3cc(Cl)ccc23)ccc1O	24	101	.	-6
CCOC(=O)c1c(NC(=O)C(C)Oc2ccc(Cl)c(C)c2)sc2c1CCCC2 (stereo not given)	.	104	.	.
COc1ccc(CCn2c(=O)c3cccnc3n(CC(=O)NCc3ccc(C)cc3)c2=O)cc1OC	-9	102	-0.3	1
COc1ccc(N2CCN(C(=O)CCC(=O)NNc3nc4ccccc4c4nc(C)nn34)CC2)cc1	.	87*	.	.
C/C(=N\NC(=S)NCC1CCCO1)c1ccc(OCC(=O)N(C)C)cc1 (stereo not given)	18	102	-0.15	0
O=c1oc2c3c(ccc2c2ccccc12)OCN(Cc1cccc(Cl)c1)C3	.	85*	.	.
CCOC(=O)c1cc2c(ccn2-c2ccc(F)cc2)n1CC(=O)c1ccc2c(c1)OCCO2	-8	102	2.2	-52
Cn1c(CNC(=O)c2ccccc2)n[nH]c1=S	36	104	-0.5	4
O=C(CSc1c(-c2ccccc2)c2cc(Cl)ccc2[nH]c1=O)NCc1ccco1	31	103	-0.35	-24
O=C(CN1CCN(c2ccccn2)CC1)N1CCc2ccccc2C1	2	103	-0.8	-7
COc1ccc2c(c1)Cc1sc(NC(=O)c3ccc(OC)c(Br)c3)nc1-2	-7	87*	0.25	-3
COc1ccc2c(c1)Cc1sc(NC(=O)c3ccccc3C)nc1-2	.	83*	.	.
CCOC(=O)c1cnc2ccc(OCC)cc2c1NCCCN1CCOCC1	.	89*	-0.2	2
O=C(c1ccco1)n1c(=S)nc2ccccn21	.	83*	0	-16
COC(C(=O)O)C(=O)Nc1cc(Cl)cc(Cl)c1 (stereo not given)	.	.	0	.
CCOc1ccccc1NC(=O)/C=C/C(N)=O	.	.	-0.8	.
CCOC(=O)c1c(-c2cccs2)csc1NC(=O)c1ccccc1	11	106	1.8	-34
CCOCC(O)CSc1ccccc1 (stereo not given)	-20	99	-1.1	0
Cc1cc(=O)[nH]c2c(C)c(Cl)ccc12	2	101	-0.7	29*
COC(=O)NCCSc1nnnn1-c1ccccc1	8	101	1.9	31*
SMILES	MbtI inh	PV pol inh	AID504770	Mtb MenB inh
NC(=S)N/N=C1/C(=O)c2cccc3cccc1c23	76*	100	-1.1	-13
CC(C)(C)OC(=O)N=Nc1c(O)n(Cc2ccccc2)c2ccccc12	0	104	1.1	-22
CC(C)(C)C1CCc2onc(C(=O)Nc3sc4c(c3C#N)CCCC4)c2C1 (stereo not given)	.	82*	.	.
Cc1sc2nc[nH]c(=O)c2c1C	87*	94	-0.45	-9
COc1ccccc1CNC(=O)c1ccccc1SC	59*	103	2.3	-34
O=S(=O)(NN=Cc1cn(-c2ccccc2)nc1-c1ccco1)c1ccc(Cl)cc1	90*	102	0.9	-5
Clc1ccc(OCCn2ccnc2)c(Br)c1	-12	101	-2.7*	-2
O=C(OCC(=O)c1ccccc1)C1=COCCO1	-13	97	-0.2	3
Cc1c(C)c(NC(=O)/C=C/C(=O)O)c(C)c(C)c1NC(=O)/C=C/C(=O)O	60*	103	1.4	10
NC(=O)CSc1nc2ccccc2s1	82*	100	-0.5	-38
CCOC(=O)C1=C(C)NC(=S)NC1c1ccc(-c2ccccc2Cl)o1 (stereo not given)	34	102	0.2	60*
O/N=C/c1nc2cc(Cl)ccc2o1	103	76*	0.4	7
S=c1cc(-c2ccccc2)ss1	94*	88*	0.9	-9
O=C(Cc1ccc(Cl)cc1)OCC(=O)c1cc2ccccc2o1	-138	100	0.15	.
COC(=O)C1CCN(C(c2ccc(F)cc2)c2ccc(F)cc2)CC1	1	100	-0.2	20*
